Results on three molecules are retold here after PubChem BioAssay (NCATS).

SMILES strings stand for the structures. Inconclusive results are not listed. The source made the active and inactive calls. Calls come from the whole dose curve; as a rule, active = well fitted curve in the direction sought with a large enough effect; inconclusive = small, poorly fitted or top-dose-only effect, or another doubt; inactive = no such curve, though single readings can be large; an effect the other way counts as inactive or inconclusive.

Assay [1] is described as follows: NCATS anti-infectives library activity on HEK293 viability as a counter-qHTS vs the C. elegans viability qHTS (AID 1745854).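 Note: HEK293 cells exposed to compounds for 24 hr before the viability read; % is set by controls: 0 for no effect and ±100 for the full control effect.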 In outline:
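Compound titrations (final up to 41.7 uM) were incubated with HEK293 cells for 24 hr at 37C under 5% CO2. Viable cells were quantified with CellTiter-Glo after 10 min at ambient temperature.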
(qHTS replaces the single test concentration by a dilution series.)

For assay [2], the target named is Rap guanine nucleotide exchange factor 4 (Homo sapiens) (UniProt Q8WZA2). Nature of the assay: Confirmatory qHTS for antagonist of cAMP-regulated guanine nucleotide exchange factor 4 (EPAC2) (AID 1645885). Note: % is set by controls: 0 for no effect and ±100 for the full control effect; nearly all actives have a fitted effect of over 25% in size.
Assay [3] addresses Rap guanine nucleotide exchange factor 3 (Homo sapiens) (UniProt O95398). Nature of the assay: Counterscreen qHTS for antagonist of cAMP-regulated guanine nucleotide exchange factor 3 (EPAC1) (AID 1645888).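 Note: fluorescence loss as bound BODIPY-GDP is released from Rap1B; % of control where 0% means no effect.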 In outline: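 Rap1B–BODIPY-GDP (250 nM) with 50 uM GDP; compounds pin-transferred to 9.74 nM–152 uM final (activator) or from 7.32 nM upwards (inhibitor). Fluorescence Ex/Em 480/540 nm read at 5 and 30 min, then after adding cAMP or buffer, at room temperature.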
(In general: A counterscreen serves to expose hits that act by an unwanted route or on another target.)

Assay [4] concerns the target Catechol O-methyltransferase (Homo sapiens) (UniProt P21964). Nature of the assay: Confirmatory Screen for Target Class Profiling of Small Molecule Inhibitors of Methyltransferases (AID 1745852). For activity change, negative = inhibition: % is set by controls: 0 for no effect and ±100 for the full control effect. The settings on record: MTase-Glo luminescence, SAH detection, recombinant enzyme; measured here: COMT max response; stronger effect = lower value.
The target in assay [5] is Guanidinoacetate N-methyltransferase (Homo sapiens) (UniProt Q14353). Described as above. As to conditions: MTase-Glo luminescence, SAH detection, recombinant enzyme; activity change, negative = inhibition: at 85.7 µM (top of the series) unless noted.
Assay [6] addresses Nicotinamide N-methyltransferase (Homo sapiens) (UniProt P40261). The assay is described as above. The settings on record: MTase-Glo luminescence, SAH detection, recombinant enzyme; measured here: NNMT max response; stronger effect = lower value.
Assay [7] concerns the target Phenylethanolamine N-methyltransferase (Homo sapiens) (UniProt P11086). The assay is described as above. The settings on record: MTase-Glo luminescence, SAH detection, recombinant enzyme; measured here: PNMT max response; stronger effect = lower value.

Phenylethanolamine N-methyltransferase (Homo sapiens), sequence (P11086 whole entry, looked up): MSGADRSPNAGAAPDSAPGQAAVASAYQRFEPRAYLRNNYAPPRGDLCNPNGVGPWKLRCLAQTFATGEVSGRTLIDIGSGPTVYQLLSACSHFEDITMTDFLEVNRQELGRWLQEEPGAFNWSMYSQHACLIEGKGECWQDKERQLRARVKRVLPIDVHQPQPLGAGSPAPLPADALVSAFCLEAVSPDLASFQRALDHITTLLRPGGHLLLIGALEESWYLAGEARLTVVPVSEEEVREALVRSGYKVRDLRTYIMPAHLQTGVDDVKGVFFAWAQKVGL
Nicotinamide N-methyltransferase (Homo sapiens), sequence (P40261 whole entry, looked up): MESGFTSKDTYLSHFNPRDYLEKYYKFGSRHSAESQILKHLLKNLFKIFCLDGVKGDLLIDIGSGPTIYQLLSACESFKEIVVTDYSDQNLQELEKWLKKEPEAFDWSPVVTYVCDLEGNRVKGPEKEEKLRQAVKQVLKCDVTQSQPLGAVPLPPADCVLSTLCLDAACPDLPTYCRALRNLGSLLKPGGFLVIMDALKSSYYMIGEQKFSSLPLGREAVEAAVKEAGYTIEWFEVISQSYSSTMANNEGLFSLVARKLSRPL
Catechol O-methyltransferase (Homo sapiens), sequence (P21964 whole entry, looked up): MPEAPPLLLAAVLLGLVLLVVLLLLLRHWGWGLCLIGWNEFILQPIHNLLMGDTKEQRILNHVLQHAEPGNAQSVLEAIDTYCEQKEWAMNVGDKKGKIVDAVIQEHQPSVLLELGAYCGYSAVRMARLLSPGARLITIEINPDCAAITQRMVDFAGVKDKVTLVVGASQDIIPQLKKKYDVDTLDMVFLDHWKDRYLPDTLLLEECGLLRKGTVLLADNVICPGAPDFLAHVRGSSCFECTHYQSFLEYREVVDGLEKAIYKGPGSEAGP
Rap guanine nucleotide exchange factor 3 (Homo sapiens), sequence (O95398 whole entry, looked up): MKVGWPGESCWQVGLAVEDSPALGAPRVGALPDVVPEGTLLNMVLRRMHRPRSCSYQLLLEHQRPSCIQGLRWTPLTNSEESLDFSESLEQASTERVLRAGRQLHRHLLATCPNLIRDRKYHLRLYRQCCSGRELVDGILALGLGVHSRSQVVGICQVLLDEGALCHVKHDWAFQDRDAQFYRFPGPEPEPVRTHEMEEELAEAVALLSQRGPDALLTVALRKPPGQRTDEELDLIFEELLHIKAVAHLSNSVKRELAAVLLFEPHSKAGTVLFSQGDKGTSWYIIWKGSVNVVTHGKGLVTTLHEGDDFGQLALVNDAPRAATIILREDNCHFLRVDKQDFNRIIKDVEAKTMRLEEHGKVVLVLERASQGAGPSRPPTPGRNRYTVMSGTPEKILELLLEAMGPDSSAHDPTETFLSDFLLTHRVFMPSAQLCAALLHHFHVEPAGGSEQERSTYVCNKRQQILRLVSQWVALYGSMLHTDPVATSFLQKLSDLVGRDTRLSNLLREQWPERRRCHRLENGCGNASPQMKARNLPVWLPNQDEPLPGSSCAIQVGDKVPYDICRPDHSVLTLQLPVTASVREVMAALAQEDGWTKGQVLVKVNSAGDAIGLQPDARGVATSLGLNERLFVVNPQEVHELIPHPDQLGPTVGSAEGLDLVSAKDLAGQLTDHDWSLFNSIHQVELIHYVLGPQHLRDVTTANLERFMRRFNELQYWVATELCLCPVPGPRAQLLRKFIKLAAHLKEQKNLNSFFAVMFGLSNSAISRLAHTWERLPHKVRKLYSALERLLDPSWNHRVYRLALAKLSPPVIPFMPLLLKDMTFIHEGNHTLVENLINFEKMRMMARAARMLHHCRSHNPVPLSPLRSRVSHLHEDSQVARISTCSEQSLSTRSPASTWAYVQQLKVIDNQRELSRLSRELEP
Rap guanine nucleotide exchange factor 4 (Homo sapiens), sequence (Q8WZA2 whole entry, looked up): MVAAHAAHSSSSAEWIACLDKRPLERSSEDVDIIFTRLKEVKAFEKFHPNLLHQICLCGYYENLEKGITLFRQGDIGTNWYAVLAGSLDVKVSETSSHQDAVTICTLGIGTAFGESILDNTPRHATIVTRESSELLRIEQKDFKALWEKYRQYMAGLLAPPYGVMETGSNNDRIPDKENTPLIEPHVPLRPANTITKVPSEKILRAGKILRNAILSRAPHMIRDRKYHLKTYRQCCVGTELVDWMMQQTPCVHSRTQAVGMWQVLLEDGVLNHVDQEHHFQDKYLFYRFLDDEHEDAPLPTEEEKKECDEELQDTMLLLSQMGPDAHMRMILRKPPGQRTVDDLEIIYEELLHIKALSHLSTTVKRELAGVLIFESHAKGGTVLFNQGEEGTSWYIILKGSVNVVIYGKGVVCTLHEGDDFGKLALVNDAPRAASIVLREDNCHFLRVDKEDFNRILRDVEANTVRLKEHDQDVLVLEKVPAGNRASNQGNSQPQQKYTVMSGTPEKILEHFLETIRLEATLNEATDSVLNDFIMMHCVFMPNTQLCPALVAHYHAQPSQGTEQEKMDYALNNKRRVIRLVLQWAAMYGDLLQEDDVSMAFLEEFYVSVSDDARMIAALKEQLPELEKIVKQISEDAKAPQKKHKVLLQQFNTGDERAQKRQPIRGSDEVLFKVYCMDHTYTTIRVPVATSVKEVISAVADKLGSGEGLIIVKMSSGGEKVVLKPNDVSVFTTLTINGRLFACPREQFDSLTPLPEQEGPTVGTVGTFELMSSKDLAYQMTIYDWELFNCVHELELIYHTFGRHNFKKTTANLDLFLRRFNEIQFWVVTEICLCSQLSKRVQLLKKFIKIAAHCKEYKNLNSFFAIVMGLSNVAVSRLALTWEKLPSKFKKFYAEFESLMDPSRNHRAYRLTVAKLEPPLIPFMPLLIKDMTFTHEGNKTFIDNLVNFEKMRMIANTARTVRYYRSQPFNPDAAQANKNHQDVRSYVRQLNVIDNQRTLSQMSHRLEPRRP

Regarding `C[C@@H](N)C(=O)N[C@@H](CO)C(=O)N[C@H](C(=O)N[C@H](C(=O)N[C@H](C(=O)N[C@@H](CC(N)=O)C(=O)N[C@@H](Cc1ccc(O)cc1)C(=O)N[C@H](C(N)=O)[C@@H](C)O)[C@@H](C)O)[C@@H](C)O)[C@@H](C)O`, the Potency entry in assay [1] is “inactive”.
Take `Cc1cc(/C=C2/C(=O)NC(=O)N(Cc3ccco3)C2=O)c(C)n1-c1ccccc1`: the Potency result in assay [2] was “inactive”. For the same molecule, in assay [3], the outcome was “inactive”.
On to `CC(=O)NC[C@H]1C[C@@H]2CCN1C[C@@H]2c1cc(-c2ccc3ccccc3c2)nn1C`, for which the activity was 4.95% in assay [4], 1.11% in assay [6] and 2.7% in assay [7]. Besides, the activity change, negative = inhibition in assay [5] stood at 4.16%.
